M18AAP inhibitor: PfM18AAP inhibitors, malaria aminopeptidase, primary screen, biochemical, QFRET, recombinant enzyme; H-Glu-NHMec fluorogenic cleavage; M18 aspartyl aminopeptidase (Plasmodium falciparum 3D7); hit rate 1.2% among 290,000; inhibition, % at 7.35 µM;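 active = inhibition above the campaign mean inhibition over all tested compounds plus 3 SD, cut at about 28% in these data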
DNA FID counter: compounds displacing fluorescent DNA intercalator, primary screen, artefact control for HCV NS3 helicase inhibitor project, biochemical, FID fluorescence; DNA fluorescent intercalator displacement; inhibition, % at 7.9 µM; hit rate 0.17% among 290,000; in the data active = inhibition above about 37%;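 also: higher means more ethidium bromide displaced from hairpin DNA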
Rce1 inhib: yeast Rce1p protease inhibitors, primary screen, biochemical, fluorescence, cell-free homogeneous; CAAX prenyl protease 2 (Saccharomyces cerevisiae (strain ATCC 204508 / S288c)), Q03530; yeast membranes, quenched prenylated peptide cleavage fluorescence; calls only; hit rate 0.27% among 290,000; AID 2563, 2010;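 active = fall in fluorescence gain of 50% or more versus controls, with final raw signal at or below 3038400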
Target sequence (Q03530 whole entry, looked up): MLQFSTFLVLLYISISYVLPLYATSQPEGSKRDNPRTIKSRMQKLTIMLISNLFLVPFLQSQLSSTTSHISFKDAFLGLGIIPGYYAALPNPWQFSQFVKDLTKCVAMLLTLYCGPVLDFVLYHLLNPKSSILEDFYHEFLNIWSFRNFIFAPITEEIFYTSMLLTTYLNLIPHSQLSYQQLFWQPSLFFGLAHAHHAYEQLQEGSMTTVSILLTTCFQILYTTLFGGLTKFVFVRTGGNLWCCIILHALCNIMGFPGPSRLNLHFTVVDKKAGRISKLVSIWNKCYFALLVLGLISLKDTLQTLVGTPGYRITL
Kir21 block: inhibitors of mouse Kir2.1 inward-rectifier potassium channel; B-score at 10 µM; HEK293-Kir2.1, FluxOR thallium flux fluorescence; active compounds read low; hit rate 0.85% among 310,000; Inward rectifier potassium channel 2 (Mus musculus), P35561;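 active = fluorescence ratio B-score at or below minus 3 SD of library scores, with starting-brightness B-score within 2 SD, cut at about -4.2 in these data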;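 also: channel flux triggered by added potassium and thallium sulfate stimulus; B-score of peak minus minimum fluorescence over baseline after thallium stimulus; more negative B-score means stronger Kir2.1 block with less thallium influx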
Hits are given with their value; . = inactive; / = no result shown; + = active, no number. Compounds with a hit are over-represented: about 2.3% of the library has one in this group of screens.

SMILES	M18AAP inhibitor	DNA FID counter	Rce1 inhib	Kir21 block
O=S(=O)(c1ccccc1)c1nc(Nc2cccc(O)c2)sc1Cl	.	.	.	-5.5
CC1CC(C)CN(CCCSc2ccccc2)C1 (configuration not stated)	.	.	.	.
C/C(=N/NS(=O)(=O)c1cc(C)ccc1C)c1ccncc1	31	.	.	.
Fc1cc2[nH]c(=S)[nH]c2c(Br)c1N1CCSCC1	.	.	.	.
O=C(Nc1ccccc1NC(=O)c1ccccc1Cl)c1ccccc1Cl	.	.	.	.
COc1ccc(CN2CCN(C(c3ccc(F)cc3)c3ccc(F)cc3)CC2)c(OC)c1OC	/	/	+	.
O=C1/C(=C/c2ccc(Cl)cc2)SC(=S)N1CCC(=O)N1CCCCC1CCO (configuration not stated)	.	.	.	.
Cc1ccc(O)c(-c2cc(-c3ccc(F)cc3)no2)c1	.	.	.	.
OC[C@H]1O[C@H](OCc2ccccc2)[C@H](O[C@@H]2OC[C@@H](O)[C@H](O)[C@H]2O)[C@@H](O)[C@@H]1O	/	/	.	.
COc1ccccc1NC(=O)C1=C(C)NC(SCC(=O)Nc2ccc(C(=O)O)cc2)=C(C#N)C1c1cccs1 (configuration not stated)	.	.	.	.
Cc1ccc2nc3c(c(Nc4ccccc4)c2c1)CCC3	.	.	.	-4.4
COc1ccc(OC)c(/C=N/c2c(-c3ccc(O)c(OC)c3)nc3ccccn23)c1	.	.	+	.
O=C(c1ccc(F)cc1)C1CCN(C(=S)Nc2ccc(F)cc2)CC1	.	.	.	.
Cc1[nH]nc(Nc2ccc(O)cc2)c1[N+](=O)[O-]	31	.	.	.
CC(NCCC1(Cc2ccccc2Cl)CCOC(C)(C)C1)c1cccs1 (configuration not stated)	.	.	.	-4.9
Cc1ccccc1C(=O)Oc1cccc2c(O)cccc12	.	.	.	.
COc1ccc(N2C(=O)CC(Nc3ccc(N4CCOCC4)cc3)C2=O)c(OC)c1 (configuration not stated)	28.3	.	.	.
O=C(Nc1ccncc1)Nc1cccc(C(F)(F)F)c1	.	.	.	.
CC(C)(C)OC(=O)NCCc1nnc(SCc2ccccc2Cl)o1	.	.	.	-5.5
O=C(O)CC/C(=N\Nc1ccc([N+](=O)[O-])cc1S(=O)(=O)N1CCOCC1)c1cccs1	30	.	.	.
COc1cccc(CNC(=O)[C@@H](C)N2C(=O)N3CCc4c([nH]c5ccc(OC)cc45)C3(C)C2=O)c1 (some centres not stated)	.	.	.	.
CC1=CC(C)(C)N(C(=O)CN2C(=O)CCC2=O)c2ccc(C)cc21	.	.	/	.
COC(=O)Cc1ccc2sc(-c3ccccc3)nc2c1	.	.	.	.
Cc1ccccc1CNC(=O)c1ccccc1NS(C)(=O)=O	.	.	.	.
COc1cc(CCCN2C(=S)NC[C@@H]2CC2CCCCC2)cc(OC)c1OC	/	/	.	-4.3
SMILES	M18AAP inhibitor	DNA FID counter	Rce1 inhib	Kir21 block
CCC(C)Sc1cc(-c2nc3ccccn3c2NC2CCCCC2)ccc1OC (configuration not stated)	/	/	+	.
CC(/C=N/N1CCN(c2ccccc2)CC1)=C\c1ccccc1	.	.	.	.
O=C1c2ccccc2S(=O)(=O)N1Cc1ccccc1[N+](=O)[O-]	.	.	.	.
C=C(C)C1(O)OC(=O)C=C1OC (configuration not stated)	.	.	+	.
CCN(CC)c1nc(OCCNC(=O)Nc2ccccc2)nc(N(CC)CC)n1	.	.	.	-5.31
Clc1ccc(Cn2c(-c3cccnc3Cl)nc3ccccc32)cc1	.	.	.	-5.3
CNC(=O)c1sccc1SCc1ccc(Cl)cc1Cl	.	.	.	-5.2
CCOc1cc(C(c2c(C)[nH][nH]c2=O)c2c(C)[nH][nH]c2=O)cc(Cl)c1O	32	.	.	.
O=C(NCc1ccco1)c1cccnc1-c1nc2ccccc2s1	31	.	.	.
CC1CC(C)CN(CCOCCSc2ccc(Cl)cc2)C1 (configuration not stated)	.	.	.	-4.5
CN(C(=O)C1CCC(=O)N(Cc2ccccc2F)C1)C1CCOCC1 (configuration not stated)	.	.	.	.
Cc1cc(C)cc(NS(=O)(=O)c2c(C)[nH]c(=O)[nH]c2=O)c1	.	.	.	.
CC1CCN(C(=O)c2cc3nc(-c4ccccc4)cc(-c4ccccc4)n3n2)CC1	.	.	+	.
COc1cccc(NC(=O)c2ccccc2NS(C)(=O)=O)c1	.	93.9	.	.
Cc1cc(=S)[nH]c2c(C)cccc12	33.1	.	.	.

Bioassay records as filed in PubChem BioAssay.
